# Only some compounds are listed: those with a hit (about 19% of all), similar ones and a draw of the others.
# HT1080 IDH1KD tx – qHTS for induction of synthetic lethality in tumor cells producing 2HG: qHTS for the HT-1080-IDH1KD cell line | HT-1080 IDH1 knockdown viability, ATP luminescence, 48 h | Potency, µM (highest dose often 46.1 µM), inactives show at the top dose activity, negative = toxicity, actives largely listed as cytotoxic | 2% of 360,000 active | AID 686971, 2013;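 also: potency is read from the fitted curve at half-maximal effect; 0% = DMSO wells and -100% = cell-free medium wells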
#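 HT-1080-IDH1KD cells (IDH1 knocked down), 750/well in RPMI with 5% FBS, treated with compound 48 h at 37 degrees C. Viability by CellTiter-Glo luminescence, normalised to DMSO and no-cell wells; concentration-response curves classed.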
# IL-1B inflam inh – qHTS for Inhibitors of Inflammasome Signaling: IL-1-beta AlphaLISA Primary Screen; activity change, % at 57.5 µM; THP-1 LPS/ATP IL-1B secretion, AlphaLISA, 16 h; stronger effect = lower value; 4.7% of 360,000 active; AID 743279, 2014; in the data active = activity change below about -50%; inconclusive = mostly about -30% to -49%
#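 THP-1 cells pretreated 1 hr with compounds (up to 57.5 uM final), then stimulated with LPS (250 ng/mL final) plus ATP (1.25 mM final); secreted IL-1B measured by AlphaLISA after 16 hr, decreased signal indicating inhibition.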
# ELG1 DNA repair – qHTS screen for small molecules that inhibit ELG1-dependent DNA repair in human embryonic kidney (HEK293T) cells expressing luciferase-tagged ELG1. 2.3% of 330,000 active. Potency, µM (series often up to 46.1 µM), without a hit: at the highest dose activity change, negative = inhibition, most hits filed as inhibitors. HEK293T ELG1-luciferase reporter, luminescence, 16 h; DNA damage induced by 5-fluorouridine; also: potency is read from the fitted curve at half-maximal effect; nearly all actives have a fitted effect of over 55% in size
#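 5-Fluorouridine DNA damage + compound/DMSO, 2,000 cells/well, 16 h, 37 °C/5% CO2. ONE-Glo, 30 min RT, luminescence. Readout = decrease in reporter signal.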
# HT1080NT lethal – qHTS for induction of synthetic lethality in tumor cells producing 2HG: qHTS for the HT-1080-NT fibrosarcoma cell line | Potency, µM (top dose mostly 46.1 µM), for inactives: at the highest dose activity, negative = less viability, actives largely listed as cytotoxic | 1.6% of 360,000 active | HT-1080-NT fibrosarcoma viability, CellTiter-Glo ATP luminescence, 48 h;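 also: NT is the 2HG producing partner of a matched IDH1 knockdown line; potency is read from the fitted curve at half-maximal effect; 0% = DMSO-treated cells and -100% = media-only wells without cells; nearly all actives have a fitted effect of over 55% in size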
#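 A 48-hour cytotoxicity screen used HT-1080-NT cells plated 2 hours before compound delivery. ATP-based CellTiter-Glo luminescence measured viability, normalized to DMSO and no-cell controls.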
# DT40 TDP1 CPT – qHTS for Inhibitors of human tyrosyl-DNA phosphodiesterase 1 (TDP1): qHTS in cells in presence of CPT; 12% of 420,000 active; AID 686979, 2013; Potency, µM (top dose mostly 46.2 µM), inactives show at the highest dose activity change, negative = growth inhibition, hits mostly inhibitors; chicken DT40 Tdp1-/-;hTDP1 cells + 20 nM CPT, ATP luminescence, 48 h; also: potency is read from the fitted curve at half-maximal effect; nearly all actives have a fitted effect of over 55% in size
#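 Chicken DT40 Tdp1-/- cells stably complemented with human TDP1 were seeded at 400 cells/well in medium containing 20 nM camptothecin, exposed to pin-transferred compounds, and grown at 37 °C for at least 48 hr. Viability was read as ATP luminescence.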
# TDP1 cell noCPT – qHTS for Inhibitors of human tyrosyl-DNA phosphodiesterase 1 (TDP1): qHTS in cells in absence of CPT; DT40 Tdp1-/- hTDP1 cells, no CPT, ATP luminescence, 48 h; Potency, µM (highest dose often 46.2 µM), inactives show top-dose activity change, negative = growth inhibition, usual class: inhibitors; 15% of 420,000 active; also: potency is read from the fitted curve at half-maximal effect; nearly all actives have a fitted effect of over 55% in size
#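 Cells were dispensed at 400 per well, compounds added by pin tool, plates incubated ≥48 hr at 37 °C, then CellTiter-Glo added for 30 min at room temperature before luminescence reading. Line: DT40 Tdp1-/- complemented with hTDP1; camptothecin omitted.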
# An asterisk follows results filed as active; ? = inconclusive; nt = not tested or not shown; [ ] = another dose, or the depositor's remark. Unless noted, calls follow the shape of the dose curve; as a rule, active = well fitted curve in the direction sought with a large enough effect; inconclusive = small, poorly fitted or top-dose-only effect, or another doubt; inactive = no such curve, though single readings can be large; an effect the other way counts as inactive or inconclusive. Unless noted, % is scaled to controls: 0 for no effect and ±100 for the full control effect.
SMILES,HT1080 IDH1KD tx,IL-1B inflam inh,ELG1 DNA repair,HT1080NT lethal,DT40 TDP1 CPT,TDP1 cell noCPT
C#Cc1ccc([C@H]2C=C(C(=O)O)O[C@@H](OCc3ccc(CO)cc3)C2)cc1,8%,-11,4%,7%,-29%,-2%
CCOc1cccc2sc(NC(=O)CC)nc12,?,-17,-8%,9%,14%,24%
CCOC(=O)N1CCN(S(=O)(=O)c2ccc(C(=O)Nc3sc4c(c3C(N)=O)CCN(CC)C4)cc2)CC1,?,-68*,?,?,?,21µM*
O=C1ON=C(c2ccccc2)/C1=C/c1ccccc1,0%,-75*,-7%,12%,0%,-33%
Cc1ccc(NC(=S)NC(NC(=O)c2ccco2)C(Cl)(Cl)Cl)cc1 (centres undefined),?,-3,?,?,16µM*,?
CC(C)c1nc2cccnc2n1C1CCN(C(=O)Cn2cccn2)CC1,nt,nt,nt,nt,-7%[9.04 µM],-1%
O=C(NCc1ccccn1)c1ccc(CNS(=O)(=O)c2ccc(F)cc2)cc1,20%,2,1%,14%,-7%,26%
O=C(c1ccc(S(=O)(=O)NCC2CCCO2)cc1)N1CCN(c2cccc(Cl)c2)CC1 (centres undefined),0%,34,9.2µM*,0%,15µM*,15µM*
C=CCN(CC(O)c1cccc([N+](=O)[O-])c1)C(C)CCc1ccccc1 (centres undefined),?,-11,0%,-13%,?,21µM*
O=c1cc(Nc2ccc3c(c2)OCCO3)[nH]c(=O)n1-c1ccc(Cl)cc1,1%,-1,?,-4%,23µM*,18µM*
CC1CC(C)CN(c2oc(-c3ccco3)nc2C#N)C1 (centres undefined),-6%,-20,5%,-1%,18µM*,21µM*
Cc1ccc(C)c2[nH]c(=O)c(CCNC(=O)c3cc4ccccc4o3)cc12,10%,?,?,7%,18µM*,21µM*
COc1ccc(NC(=O)CSc2nnc3ccc(-c4cccnc4)nn23)c(OC)c1,14%,-10,?,11%,6%,1%
Cc1cccc(C)c1NC(=O)CNC(=O)c1c(-c2ccccc2)noc1C,8%,12,0%,5%,11%,-1%
COc1cccc2sc(Nc3nc(-c4ccncc4)cs3)nc12,2.3µM*,40,?,2.3µM*,4.6µM*,2.9µM*
O=C(NCC(c1ccco1)N1CCCC1)c1ccc(Cl)c(S(=O)(=O)N2CCc3ccccc32)c1 (centres undefined),?,-55*,?,-25%,8.2µM*,7.3µM*
CC(C)CCN1C(=O)c2ccccc2CC1(C)C(=O)NC1CCC(C)CC1 (centres undefined),nt,nt,nt,nt,-10%,?
C/C(CC(=O)Nc1cc(C)ccn1)=N\NC(=O)c1cccc(C)c1O,?,70,?,?,-4%,?
CC(=O)Sc1nc(-c2ccccc2)[nH]c1S(=O)(=O)c1ccc(C)cc1,18%,-5,1%,6%,18µM*,21µM*
COc1ccc2nc(NC(=O)C3CCN(S(=O)(=O)c4cccs4)CC3)sc2c1,-28%,-75*,10µM*,?,23µM*,29µM*

# High-throughput results: PubChem, National Center for Advancing Translational Sciences (NCATS)
